Results taken from PubChem BioAssay (Tox21).
Results filed as inconclusive are left out. Active and inactive are the calls of the source. Unless noted, the call rests on the fitted dose curve; in most records, active means well fitted curve in the direction sought with a large enough effect in the repeat runs; inconclusive means weak or mixed curves; inactive means no such curve, though single readings can be large; an effect the other way counts as inactive or inconclusive.

Experiments:
[1] = qHTS assay to identify small molecule agonists of the RXR signaling pathway - cell viability counter screen (AID 1159529);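 further: HEK 293T cells carrying an RXR-alpha UAS beta-lactamase reporter; nearly all actives have a fitted effect of over 50% in size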
Procedure, shortened: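 Tox21 10K compounds were tested for cytotoxicity against GeneBLAzer RXR-alpha HEK 293T cells grown in 2% charcoal-stripped FBS. Exposure lasted 16 hr at 37 C, 5% CO2; viability read by CellTiter-Glo luminescence.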

[2] = qHTS assay to identify small molecule antagonists of the retinoid acid receptor (RAR) signaling pathway - cell viability counter screen (AID 1159551); further: nearly all actives have a fitted effect of over 35% in size
Procedure, shortened: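 Seed C3RL4 cells; next day add compound, then retinol to 1 uM final; incubate 6 h at 37 C; add CellTiter-Glo; read luminescence after 30 min at RT.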

[3] = qHTS assay to identify small molecule antagonists of the retinoic acid receptor (RAR) signaling pathway (AID 1159552; further: nearly all actives have a fitted effect of over 50% in size)
Procedure, shortened: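 Overnight-plated C3RL4 reporter cells get compound, then retinol to 1 uM final; plates sit 6 hr at 37 C, 5% CO2. A luciferase reagent is added and light output recorded after 30 min at room temperature.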

[4] = qHTS assay to identify small molecule agonists of the retinoic acid receptor (RAR) signaling pathway (AID 1159553); conditions: C3RL4 RARE luciferase reporter, agonist, 6 h; activation: at 73.3 µM (top of the series)
Procedure, shortened: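 Activation of retinol signaling was monitored via a RARE luciferase reporter in C3RL4 cells. After 6 hr compound treatment at 37 C, detection reagent was added for 30 min at room temperature before luminescence reading.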

[5] = biological target: Luciferin 4-monooxygenase (Photinus pyralis) (UniProt P08659); experiment: qHTS assay to identify small molecule inhibitors of firefly luciferase (AID 1224835); further: nearly all actives have a fitted effect of over 25% in size
Procedure, shortened: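 Inhibition of purified Photinus luciferase is measured by luminescence. Substrate levels (D-luciferin, ATP) sit at their KM values. Each compound is tested in a concentration series.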

[6] = qHTS assay to identify small molecule agonists of the constitutive androstane receptor (CAR) signaling pathway - cell viability counter screen (AID 1224836); further: nearly all actives have a fitted effect of over 45% in size
Procedure, shortened: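 Fluorescence from CellTiter-Fluor indicates live cells after 23 h exposure. The human hepatoma line expresses hCAR and a CYP2B6-2.2kb reporter. Incubation medium contains 0.75 uM PK11195 (final).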

[7] = qHTS assay to identify small molecule antagonists of the constitutive androstane receptor (CAR) signaling pathway - cell viability counter screen (AID 1224837); further: nearly all actives have a fitted effect of over 45% in size
Procedure, shortened: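 Using CellTiter-Fluor, viability is scored in HepG2 cells stably carrying hCAR and a 2.2kb CYP2B6 reporter after 23 hr compound exposure across 15 concentrations, with CITCO present at 50 nM.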

[8] = qHTS assay to identify small molecule antagonists of the estrogen related receptor signaling pathway with the pleiotropic PPARgamma coactivator (PGC) from Tox21 10K library - cell viability counter screen (AID 1224840; active means well fitted cell-killing curve with a large enough effect in the repeat runs, not every such curve was filed as active; further: nearly all actives have a fitted effect of over 40% in size)
Procedure, shortened: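 Here the PGC/ERR cells serve as a cytotoxicity control: they are exposed to compounds for 17.5 hours at 37 C, and live-cell signal is quantified using CellTiter-Fluor fluorescence.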

[9] = qHTS assay to identify small molecule agonists of the hypoxia (HIF-1) signaling pathway - cell viability counter screen (AID 1224844; calls by dose curve; further: nearly all actives have a fitted effect of over 50% in size)
Procedure, shortened: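 Multiplexed with the HRE beta-lactamase assay, this viability read used CellTiter-Glo luminescence (30 min, RT) on HRE-bla ME-180 cells treated 17 hrs with compounds in 0.5% dialyzed FBS medium.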

[10] = qHTS assay to identify small molecule agonists of H2AX (AID 1224845; active means well fitted activation curve with a large enough effect in the signal ratio in the repeat runs, not every such curve was filed as active; the % refers to the signal ratio)
Procedure, shortened: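 Phospho-H2AX Ser139 measured by HTRF (ex 320 nm; em 665 and 620 nm) after 24 hr antibody incubation. Compounds, 15 concentrations, 0.76% DMSO, were applied to CHO-K1 cells for 3hr at 37C before lysis.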

[11] = qHTS assay to identify small molecule agonists of the hypoxia (HIF-1) signaling pathway (AID 1224846; active means well fitted activation curve with a large enough effect in the signal ratio in the repeat runs, not every such curve was filed as active; the % refers to the signal ratio)
Procedure, shortened: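 Hypoxia-pathway activation was scored as increased beta-lactamase from an HRE-controlled reporter in ME-180 cells; plated at 2,000 cells per well with 0.5% dialyzed FBS, they were exposed 17 hrs to compounds and then given CCF4-AM.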

[12] = qHTS assay to identify small molecule antagonists of the estrogen related receptor (ERR) signaling pathway from Tox21 library - cell viability counter screen (AID 1224834); further: nearly all actives have a fitted effect of over 30% in size
Procedure, shortened: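 CellTiter-Fluor fluorescence measured; ERR cells; 17.5 h compound incubation at 37 C; 30 min reagent step.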

[13] = biological target: Thyrotropin receptor (Homo sapiens) (UniProt P16473); experiment: qHTS assay to identify small molecule agonists of the thyroid stimulating hormone receptor (TSHR) signaling pathway (AID 1224843; calls by dose curve; further: nearly all actives have a fitted effect of over 45% in size)
Procedure, shortened: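 HEK293 cells stably bearing the thyrotropin receptor were plated at 800 cells/well and challenged with compound (30 min, RT). Accumulated cAMP was quantified via cAMP-d2 competing for cryptate-tagged antibody.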

[14] = qHTS assay to identify small molecule antagonists of the estrogen related receptor (ERR) signaling pathway from Tox21 library (AID 1224848); further: nearly all actives have a fitted effect of over 50% in size
Procedure, shortened: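 Reading was by luminescence 30 min after ONE-Glo addition. Before that, ERR cells at 2,000 per well had rested 6 h at 37 C/5% CO2 and then received pin-tooled compounds in DMSO for 18 h at 37 C.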

[15] = qHTS assay to identify small molecule agonists of the estrogen related receptor (ERR) signaling pathway from Tox21 library (AID 1224849; calls by dose curve; further: nearly all actives have a fitted effect of over 15% in size)
Procedure, shortened: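 Six hours post-seeding at 37 C/5% CO2, ERR cells receive DMSO-solubilised compounds; after 18 h at 37 C, ONE-Glo reagent is applied and luminescence recorded.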

[16] = qHTS assay to identify small molecule agonists of H2AX - cell viability counter screen (AID 1224847; calls by dose curve; further: top concentration of the series differs between compounds; nearly all actives have a fitted effect of over 30% in size)
Procedure, shortened: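 Viability of CHO-K1 (wild type) cells after 3 hr compound exposure was measured by CellTiter-Glo luminescence.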

[17] = qHTS assay to identify small molecule antagonists of the estrogen related receptor signaling pathway with the pleiotropic PPARgamma coactivator (PGC) from Tox21 10K library (AID 1224841; call rule not given here)
Procedure, shortened: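 Each well held 2,000 PGC/ERR cells, pre-incubated six hours (37 C, 5% CO2). Test substances in DMSO were added by pin tool and left for 18 h at 37 C before luciferase detection by One-Glo.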

[18] = qHTS assay to identify small molecule agonists of the estrogen related receptor signaling pathway with the pleiotropic PPARgamma coactivator (PGC) from Tox21 10K library (AID 1224842); further: nearly all actives have a fitted effect of over 15% in size
Procedure, shortened: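 Luminescence from One-Glo (30 min, room temperature) measured after PGC/ERR cells had 18 h at 37 C with pinned compound (23 nL in DMSO). Cells had been seeded at 2,000 per well and pre-incubated 6 h.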

Measured: Potency

Sequence of Luciferin 4-monooxygenase (Photinus pyralis) (P08659 whole entry, looked up): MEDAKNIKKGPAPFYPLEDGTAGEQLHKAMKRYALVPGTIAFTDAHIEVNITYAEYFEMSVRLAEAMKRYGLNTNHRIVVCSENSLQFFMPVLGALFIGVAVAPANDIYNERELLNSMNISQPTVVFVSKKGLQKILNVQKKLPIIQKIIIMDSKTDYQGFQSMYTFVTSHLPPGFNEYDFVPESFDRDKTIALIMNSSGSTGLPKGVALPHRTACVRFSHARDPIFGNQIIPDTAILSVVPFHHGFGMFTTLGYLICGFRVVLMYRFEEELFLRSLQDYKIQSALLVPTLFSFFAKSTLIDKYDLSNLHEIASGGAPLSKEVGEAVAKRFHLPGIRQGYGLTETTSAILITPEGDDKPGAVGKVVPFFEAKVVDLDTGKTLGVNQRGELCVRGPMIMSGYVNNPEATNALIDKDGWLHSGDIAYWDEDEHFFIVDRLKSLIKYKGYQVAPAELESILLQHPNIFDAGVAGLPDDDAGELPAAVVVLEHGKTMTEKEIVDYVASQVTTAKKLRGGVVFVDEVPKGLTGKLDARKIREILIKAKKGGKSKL
Sequence of Thyrotropin receptor (Homo sapiens) (P16473 whole entry, looked up): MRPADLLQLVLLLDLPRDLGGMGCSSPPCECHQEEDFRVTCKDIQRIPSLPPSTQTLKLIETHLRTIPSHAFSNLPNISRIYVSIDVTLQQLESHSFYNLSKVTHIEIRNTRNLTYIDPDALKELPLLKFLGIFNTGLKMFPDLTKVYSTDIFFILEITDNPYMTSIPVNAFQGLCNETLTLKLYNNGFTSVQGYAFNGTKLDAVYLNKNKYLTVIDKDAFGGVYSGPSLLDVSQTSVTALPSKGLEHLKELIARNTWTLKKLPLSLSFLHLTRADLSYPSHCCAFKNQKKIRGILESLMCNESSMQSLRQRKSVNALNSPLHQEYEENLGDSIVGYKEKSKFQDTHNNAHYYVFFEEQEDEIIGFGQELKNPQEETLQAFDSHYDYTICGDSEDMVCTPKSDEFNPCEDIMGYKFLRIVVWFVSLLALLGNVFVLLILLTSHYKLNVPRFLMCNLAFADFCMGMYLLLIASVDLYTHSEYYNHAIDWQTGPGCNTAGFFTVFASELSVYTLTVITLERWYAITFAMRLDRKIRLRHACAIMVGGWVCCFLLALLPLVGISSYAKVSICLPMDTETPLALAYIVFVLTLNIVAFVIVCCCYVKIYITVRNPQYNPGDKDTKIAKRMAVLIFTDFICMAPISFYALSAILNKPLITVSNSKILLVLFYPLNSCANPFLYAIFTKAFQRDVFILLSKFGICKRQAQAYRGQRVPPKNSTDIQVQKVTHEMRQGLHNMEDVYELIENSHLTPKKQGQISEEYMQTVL

CCC(CO)CO
inactive: [1] | [2] | [3] | [4] | [5] | [6] | [7] | [8] | [9] | [10] | [11]

O=S(=O)(O)c1cc(O)ccc1O
inactive: [1] | [2] | [3] | [4] | [12] | [6] | [7] | [8] | [13] | [9] | [14] | [15]

NS(=O)(=O)c1cc2c(cc1Cl)NC(CC1CCCC1)NS2(=O)=O (stereo unspecified)
inactive: [1] | [2] | [3] | [4] | [5] | [6] | [7] | [8] | [13] | [10] | [16]

COc1cc2c3cc1Oc1cc(ccc1O)C[C@@H]1c4c(cc(OC)c(O)c4Oc4ccc(cc4)C[C@@H]3N(C)CC2)CC[N+]1(C)C
inactive: [1] | [2] | [3] | [4] | [5] | [6] | [7] | [8] | [13] | [9] | [11] | [16]

C=CCOCC(O)CCl (stereo unspecified)
inactive: [1] | [2] | [3] | [4] | [5] | [6] | [7] | [8] | [9] | [10] | [11] | [16]

C[C@H](CCC(=O)NCC(=O)O)[C@H]1CC[C@H]2[C@@H]3[C@H](O)C[C@@H]4C[C@H](O)CC[C@]4(C)[C@H]3C[C@H](O)[C@]12C
inactive: [1] | [2] | [3] | [12] | [6] | [7] | [8] | [17] | [18] | [9] | [10] | [16] | [14] | [15]

O=C(Oc1ccccc1C(=O)O)c1ccccc1O
inactive: [1] | [2] | [3] | [5] | [6] | [7] | [8] | [17] | [18] | [13] | [9] | [10] | [11] | [16] | [14] | [15]

N#CCCOCCOCCC#N
inactive: [1] | [2] | [3] | [4] | [6] | [7] | [8] | [13] | [10] | [11] | [16]

C[CH2][Ge]([Cl])([CH2]C)[CH2]C
inactive: [1] | [2] | [3] | [12] | [5] | [6] | [7] | [8] | [17] | [18] | [16] | [14] | [15]

C=C[Si](C)(C)O[Si](C)(C)C=C
inactive: [1] | [2] | [3] | [5] | [6] | [7] | [8] | [13] | [9] | [10] | [11]

CCCCC[Si](OCC)(OCC)OCC
inactive: [1] | [2] | [3] | [12] | [6] | [7] | [8] | [9] | [10] | [11] | [16]

CCCC(C)CC (stereo unspecified)
inactive: [1] | [2] | [3] | [12] | [6] | [7] | [8] | [13] | [9] | [10] | [11] | [16]
